Shown are actives, neighbours in structure and some others; about 12% of the full set was active somewhere.
Sfp PPTase inh – inhibitors of Bacillus subtilis Sfp phosphopantetheinyl transferase; Q9F4F7; Biochemical Sfp PPTase activity, qHTS; Potency, µM, inactives show largest response in the series, negative = inhibition, hits mostly inhibitors; 310,000 tested, 3.5% active;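 note: the enzyme is Sfp with the accession as filed and its product quenches rhodamine fluorescence; 0% = enzyme reaction without inhibitor and -100% = no enzyme wells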
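Step 1, compound plus 15 nM Sfp-PPTase, 15 min, room temperature. Step 2, add rhodamine-CoA (5 uM) and BHQ-2-YbbR (12.5 uM). Step 3, read 525/598 nm fluorescence at 0 and 30 min.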
BAZ2B inh – BAZ2B (human) inhibition; Potency, µM (titrated, usually from 114 µM), for the others: at the highest dose activity change, negative = inhibition, actives largely listed as inhibitors; 360,000 tested, 4.4% active; Q9UIF8; AlphaScreen BAZ2B-H3K14Ac peptide displacement; note: % is set by controls: 0 for no effect and ±100 for the full control effect; nearly all actives have a fitted effect of over 60% in size
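BAZ2B 50 nM plus b-H3(5-23)K14Ac 50 nM, PBS pH 7.4/0.01% Tween-20, 30 min RT; compound added (max 110 uM), 30 min RT; streptavidin donor/Ni-chelate acceptor beads 10 ug/mL final, 20 min dark; AlphaScreen read.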
G9a inh – inhibitors of human histone lysine methyltransferase G9a | G9a H3K9 monomethylation, AlphaScreen, 2 h | Potency, µM (highest dose often 102 µM), inactives show at the highest dose activity, negative = inhibition, most hits filed as inhibitors | 350,000 tested, 8.8% active | AID 504332; note: % is set by controls: 0 for no effect and ±100 for the full control effect; nearly all actives have a fitted effect of over 75% in size
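Methyltransferase reactions run at room temperature for 2 h (20 nM enzyme, 500 nM biotin-H3K9 peptide, 20 uM SAM) after a 15 min compound preincubation; product detected by AlphaScreen beads and anti-H3K9me1 antibody.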
HP1b chromo inh – blocks HP1-beta chromodomain binding to methylated histone tails; AlphaScreen HP1-beta / biotin-H3K9me3 peptide binding; 390,000 tested, 0.56% active; Potency, µM (titrated, usually from 114 µM), for the others: top-dose activity change, negative = inhibition, most hits filed as inhibitors; P83916; note: nearly all actives have a fitted effect of over 70% in size
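Compound inhibition of the preformed complex between 50 nM HP1-beta and 50 nM biotinylated H3K9me3 peptide was read by AlphaScreen. Buffer was PBS pH 7.4 with 0.01% Tween-20. Incubations ran 30 min at room temperature, with 10 ug/mL donor/acceptor beads.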
L3MBTL1 block – blocks human L3MBTL1; AID 485360; 230,000 tested, 0.66% active; AlphaScreen L3MBTL1–H3K9me1 peptide binding; Potency, µM (doses to about 57.1 µM), inactives show at the top dose activity, negative = inhibition, actives largely listed as inhibitors; note: % is set by controls: 0 for no effect and ±100 for the full control effect; nearly all actives have a fitted effect of over 60% in size
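Displacement of a biotinylated histone H3(1-15) peptide monomethylated at Lys9 (75 nM) from L3MBTL1 (50 nM) was measured by AlphaScreen after a 30 min room-temperature compound incubation; cefsulodin titration served as intraplate control.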
JMJD2A Tudor inh – inhibitors of human JMJD2A Tudor domain; O75164; AlphaScreen JMJD2A-Tudor / H3K4me3 peptide binding; Potency, µM (highest dose often 114 µM), for inactives: at the highest dose activity change, negative = inhibition, usual class: inhibitors; 390,000 tested, 4.4% active; note: % is set by controls: 0 for no effect and ±100 for the full control effect; nearly all actives have a fitted effect of over 50% in size
* hit, by the source's call; ? = inconclusive; . = no result given; [ ] = remark or other dose. Calls come from the whole dose curve; as a rule, active = well fitted curve in the direction sought with a large enough effect; inconclusive = small, poorly fitted or top-dose-only effect, or another doubt; inactive = no such curve, though single readings can be large; an effect the other way counts as inactive or inconclusive. Potency is the fitted concentration of half-maximal effect.

SMILES	Sfp PPTase inh	BAZ2B inh	G9a inh	HP1b chromo inh	L3MBTL1 block	JMJD2A Tudor inh
S=c1[nH]nc(Cc2noc3ccccc23)n1-c1ccccc1	6.7%	0.1%	2.82µM*	19.5%	1.1%	11.2µM*
CCc1ccccc1NC(=O)N1CCc2cc(OC)c(OC)cc2C1CC(=O)OC (centres undefined)	.	-27.5%	-3.9%[59 µM]	17.6%	.	-11.6%
CCOC(=O)c1c(N)ssc1=S	22.4µM*	?	1µM*	?	-2.2%	?
ClCC1=Nc2cccc3cccc(c23)N1	63.1µM*	79.4µM*	?	.	.	.
CC1CCC(C(=O)O)NC1c1cccc(N2CCOCC2)c1 (centres undefined)	4.8%	.	.	.	.	.
O=C(O)c1ccc(Cl)c(S(=O)(=O)Nc2ccc(S(=O)(=O)Nc3cccc(Cl)c3)cc2)c1	16.2%	-33.3%	56.2µM*	-1.8%	.	-5.7%
COc1ccc(NC(=O)C2CCCN(S(=O)(=O)c3cccs3)C2)cc1 (centres undefined)	.	-1.9%	5.0%[59 µM]	3.2%	.	-8.2%
COc1ccc(S(=O)(=O)c2cn(Cc3ccccc3)c3cc(N4CCCC4)c(F)cc3c2=O)cc1	.	0.7%	0.6%[59 µM]	20.3%	.	-7.6%
COC(=O)c1ccc(NC(=S)NCc2ccco2)cc1	5.7%	?	50.1µM*	10.4%	-11.8%	-20.5%
C=CC[C@@H]1C=C[C@@H](O/N=C2/[C@H]3O[C@@H]3[C@@H](O)[C@H]3[C@H]2CCn2c(=O)n(-c4ccccc4)c(=O)n23)[C@@H](CO)O1	3.3%	.	.	.	.	.
CCOC(=O)c1sc2ccccc2c1OC(=O)c1ccc(C)cc1	9.5%	63.2%	24.0%	86.5%	-4.4%	-76.2%
Cc1ccc(OCc2nc(-c3ccc(C(=O)NCc4ccc(OC(C)C)cc4)cc3)oc2C)cc1	.	-16.5%	-31.5%[59 µM]	48.9%	.	-3.8%
O=C(O)Cc1sc(Nc2ccc(F)cc2)nc1-c1cccs1	22.4µM*	?	8.91µM*	?	-10.2%	?
CC(=O)c1cc(F)c(N2CCN(C(=O)Cc3ccccc3)CC2)cc1C	6.1%	56.2µM*	?	36.4%	21.6%	-5.4%
CNC(=S)N1N=C(c2ccc(OC)cc2)CC1c1ccc(N(C)C)cc1 (centres undefined)	1.1%	11.2µM*	.	-52.4%	?	35.5µM*
CCOC(=O)c1c(-c2ccc(OCC)cc2)csc1NC(=O)CCN1C(=O)c2ccccc2C1=O	-3.4%	-9.2%	-3.2%[59 µM]	.	-0.3%	.
CC(=O)c1cccc(NC(=O)CSc2nc(=O)n(Cc3ccco3)c3c2CCC3)c1	.	?	-8.1%[59 µM]	-8.1%	.	-25.0%
COc1cccc(/C=N/NC(=O)CCn2c3ccccc3c3ccccc32)c1	16.9%	-24.7%	17.8µM*	27.2%	9.0%	8.4%
COc1ccc(N2CCN(C(=O)c3sc4nc5n(c(=O)c4c3C)CCC5)CC2)cc1	.	3.9%	5.1%[59 µM]	47.9%	.	-13.5%
CSc1nsc(SC)c1NC(=O)Nc1ccccn1	7.6%	-2.0%	?	32.5%	-0.9%	-5.8%
O=S(=O)(c1ccc(Cl)cc1)N1CCN(c2nc(-c3ccccc3)nc3ccccc23)CC1	.	.	.	31.2%	.	-14.2%
O=c1c2ccccc2c(-c2n[nH]c(=S)o2)nn1Cc1ccccc1	79.4µM*	-35.9%	3.98µM*	56.4%	-7.2%	?
Cc1oc2ncn(CC(C)C)c(=O)c2c1C(=O)NCCCN1CCCCC1	.	8.6%[57.1 µM]	-22.5%[59 µM]	20.2%	.	-10.0%
Cc1cc(NC(=O)CCCOc2ccc(Cl)cc2Cl)no1	-3.7%	-3.3%	0.5%[12.7 µM]	27.5%	-15.9%	1.2%
COc1cc(OC)c2c(C)c(CC(=O)N3CCCCC3)c(=O)oc2c1	.	-1.4%	2.3%[59 µM]	15.4%	.	-11.5%
Oc1c(C(c2ccc(F)cc2)N2CCc3ccccc3C2)sc2ncnn12 (centres undefined)	-12.1%	9.7%	7.94µM*	22.4%	-8.4%	?
N=C(N)SCc1nc2ccccn2c1Br	4.4%	-4.6%	-5.0%[59 µM]	12.0%	11.2%	-10.9%
Cc1ccccc1C(=O)N=c1c(C#N)cc2c(=O)n3cccc(C)c3nc2n1Cc1ccco1	50.1µM*	6.7%	15.1%	.	.	.

High-throughput results deposited in PubChem by National Center for Advancing Translational Sciences (NCATS).
